# Experimental data published in ChEMBL document CHEMBL3988442, “University of Dundee, Small-Polar-MMV Screening Library” (2021).
# About 13,000 (27%) of roughly 48,000 compounds showed an effect of 50% or more. The list shows a part of the results.
# Tested on: Wolbachia pipientis
# Experiment: Anti-Wolbachia Cell-Based Screen
# Assay type: functional
# Set-up: scale not given: in the data most compounds retested in dose-response had high values
# Conditions: 5 µM
row,Structure (SMILES),Percent Effect
1,Cc1cnc(NC(=O)N2CCC(N3CCCCC3=O)CC2)s1,0.5285%
2,CC1COCCN1C(=O)NCCn1ccnc1 (stereo not given),4.662%
3,CC(C)COCC(NC(=O)c1cccnc1)c1ccco1 (stereo not given),-0.4808%
4,CN(Cc1ccsc1)C(=O)Cn1c(CS(C)(=O)=O)nc2ccccc21,150.1%
5,CCN1CCN(C(=O)CCC2CCN(C(C)CCC(=O)OC)CC2)CC1 (stereo not given),-3.151%
6,Cc1nn(C)c(C)c1C1COCCN1C(=O)NC1CC1 (stereo not given),-3.324%
7,Cn1c(CCNc2nccnc2C#N)nc2cc(Cl)ccc21,-1.88%
8,COC(=O)C(C)(C)NC(=O)C1CC(=O)N(CC(C)C)C1 (stereo not given),100.8%
9,CCOCCC(=O)NC1(c2cccc(Br)c2)CC1,2.519%
10,CN(C)CCNC(=O)[C@H]1C[C@@H]2CN(C(=O)NC3CCCC3)C[C@H]1O2.O=C(O)C(F)(F)F,6.498%
11,COc1cc(NC(=O)Cn2ccc3sc(C)cc3c2=O)cc(OC)c1,-10.49%
12,COc1cc(CCC(=O)N2CCC(c3cc4nccnc4[nH]3)CC2)on1,109.8%
13,O=C(O)C(F)(F)F.O=S(=O)(C1CC1)N1CCO[C@H]2[C@@H](Oc3ncccc3F)CC[C@@H]21,120.5%
14,Cn1cccc1C(=O)N1CCO[C@H]2[C@H](OCc3cccnc3)CC[C@@H]21.O=C(O)C(F)(F)F,-1.301%
15,Cc1ccccc1[C@@H]1CN(C(=O)c2ccc3[nH]nnc3c2)C[C@H]1C(=O)O,1.706%
16,CCS(=O)(=O)N1CCC2(CC1)CC[C@@]1(C(=O)N(C)C)CN(C)C[C@@H]21.O=C(O)C(F)(F)F,4.402%
17,CC(=O)N1CC(=O)N(c2cccnc2)CC12CCN(Cc1nccs1)C2.O=C(O)C(F)(F)F.O=C(O)C(F)(F)F (stereo not given),-2.554%
18,O=C(NCCCc1ccncc1)C1CCCN(Cc2ccco2)C1 (stereo not given),21.32%
19,Cc1cc(C)n(C2CCN(S(=O)(=O)N3CCOCC3)CC2)n1,108%
20,COCc1noc(C2(c3ccc(F)cc3)CCC2)n1,-10.25%
21,COc1ccc(CN2CCC3(CC(=O)N(c4cccc(F)c4)C3)C2)cc1.O=C(O)C(F)(F)F (stereo not given),28.15%
22,CCn1cc(S(=O)(=O)NCC(OC)c2cccc(Cl)c2)cn1 (stereo not given),-3.186%
23,CS(=O)(=O)c1ccc(-c2c[nH]c([C@@H]3COCCN3)n2)cc1,22.57%
24,O=C(O)C1(Cc2cc(-c3ccc(F)cc3F)no2)CCOCC1,-11.85%
25,Cn1cnnc1CNC(=O)C1CCCN(Cc2cccc(F)c2)C1 (stereo not given),-3.668%
26,Cc1ccc(N2C[C@H]3OCC[C@H]3[C@H](C(=O)NCc3ccco3)C2)nn1,0.2496%
27,COc1ccc(C(N)=O)cc1NCc1noc(-c2ccsc2)n1,0.901%

row,Structure (SMILES),Percent Effect
1,CCC(CO)N(Cc1ccccn1)C(=O)c1ccc(C)c(Cl)c1 (stereo not given),-8.3%
2,CCC1=N[C@@]2(CC[C@@H]3CN(C(=O)NCC(C)C)C[C@@H]32)C(=O)N1CCOC,5.071%
3,CO[C@H]1CO[C@@]2(CCCN(C(=O)C3CC=CC3)C2)C1,107.2%
4,Cc1cc(NCc2nnc3n2CCCCC3)n2nc(C)c(C)c2n1,-13.55%
5,CCN1CC2(CC1=O)CN(C(C)=O)CCN(C(=O)NC(C)C)C2 (stereo not given),101.7%
6,O=C(NCCNc1cnccn1)NCC1CCS(=O)(=O)C1 (stereo not given),-2.4%
7,CCC(=O)N1CCC2(CC1)CC(Oc1ccccc1)CO2 (stereo not given),-6.284%
8,CS(=O)(=O)N1C[C@@H]2COC[C@@H](CC(=O)N3CCCO3)[C@@H]2C1,-9.708%
9,COc1ccc(-c2cn[nH]c2)cc1CNC1CCCC1,-15.21%
10,CC(C)c1cc(C2CCCN2Cc2nc(-c3ccco3)no2)no1 (stereo not given),-36.51%
11,CCS(=O)(=O)N1CCOC2(CCCN(c3cccc(C#N)c3)C2)C1 (stereo not given),-4.449%
12,CNC(=O)[C@@]12CCC3(CCN(S(=O)(=O)C4CC4)CC3)[C@@H]1CN(C(C)=O)C2,108%
13,COCCC(=O)NCC1Cn2nnc(-c3cccc(F)c3)c2CO1 (stereo not given),-4.513%
14,O=C1NCCCCC1NC(=O)C1(c2cccc(Cl)c2)CC1 (stereo not given),-14.19%
15,CC(CNS(N)(=O)=O)Oc1cccc(Cl)c1 (stereo not given),-1.116%
16,CN(C1CCCC1)C(C)(C)C(=O)NCCNC(N)=O,-0.4481%
17,O=C(Nc1ccccc1F)N(CCO)CCOCC(F)(F)F,-14.38%
18,Cc1noc(C)c1CN1CCCC2(CCN(C(=O)N3CCOCC3)C2)C1 (stereo not given),105.6%
19,Cn1c(C2CC2)nc2c1CCN(CCc1ccccn1)C2,-2.558%
20,COCC(=O)N1CCCCC1c1nc(C)c2c(n1)N(CC1CC1)C(=O)C2 (stereo not given),105.7%
21,COc1ccccc1OCCNS(=O)(=O)N1CCOCC1,86%
22,CNC(=O)[C@@]12CCC3(CCN(C(C)=O)CC3)[C@@H]1CN(S(C)(=O)=O)C2,-0.1611%
23,N#CCCCn1cnc2c(F)cc(Br)cc2c1=O,100.3%
24,O=C(NCc1nnc2n1CCC2)N1CCc2sccc2C1,90.24%
25,Cc1n[nH]c(C)c1CCN(C)C(=O)C(c1cccnc1)N1CCOCC1 (stereo not given),1.239%
26,COc1ccc(C(=O)N2CC(=O)N(C3CCC3)CC(O)C2)cc1OC (stereo not given),103.9%
27,COCc1noc(Cn2ccc3ncccc3c2=O)n1,1.423%

row,Structure (SMILES),Percent Effect
1,CC(=O)N1CC[C@@H]2CN(Cc3ccncc3)S(=O)(=O)[C@@H]2CC1.O=C(O)C(F)(F)F,-10.18%
2,CS(=O)(=O)N1CC[C@]2(O)CCN(CCCC(=O)c3ccccc3)C[C@@H]2C1,92.75%
3,O=C(CS(=O)(=O)C1CCCC1)NC1CCCc2cc(OC(F)F)ccc21 (stereo not given),-7.219%
4,Cc1cc(NCC(=O)N(C)C(C)c2cccs2)c(C(N)=O)cc1F (stereo not given),-3.325%
5,CC[C@@]1(O)CCN(C(=O)c2ccc(-c3ccco3)cc2)C[C@H]1O,-5.125%
6,CCN(CC(C)C#N)C(=O)CSc1ccc(C(F)(F)F)cn1 (stereo not given),-16%
7,CCN1CC2(CC1=O)CN(C(=O)NC(C)C)CCN(C(=O)C(C)C)C2 (stereo not given),117.3%
8,CCCc1c(C(=O)N2CCN(c3nccc(OC)n3)CC2)cnn1C,3.097%
9,COc1ccc(C(C)N2CCC(CO)CC2)cc1Cl (stereo not given),2.465%
10,Cc1nc(C(C)C)ncc1C(=O)N1CCC(c2ccccc2C(=O)O)C1 (stereo not given),-21.75%
11,CCCOC1CCCN(C(=O)c2[nH]nc(C)c2Br)C1 (stereo not given),-6.367%
12,c1cnn(CC2CN(CCCOc3ccc4c(c3)OCO4)CCO2)c1 (stereo not given),1.566%
13,Cn1c2c(ccc1=O)CC(Nc1ncc(F)cn1)CC2.O=C(O)C(F)(F)F (stereo not given),-3.561%
14,Cc1ccc(C(=O)N2CCc3ncc(Cn4cccn4)n3CC2)cn1,106.9%
15,O=C(NCCn1nc(-n2cncn2)ccc1=O)c1ccsc1,90.98%
16,COc1ccc(Cn2c(=O)n(C)c(=O)c3sccc32)cc1,5.606%
17,CC(C)(C)C(=O)N1CCC(c2nc(O)cc(-c3ccccn3)n2)CC1,-20.96%
18,Cc1ccc(CN2C[C@@H]3CCCO[C@@H]3[C@H](NC(=O)CC3CC3)C2)s1.O=C(O)C(F)(F)F,2.329%
19,COCCN1CCC(NCc2ccc(F)cc2F)C1 (stereo not given),87.91%
20,CCn1c(Nc2ccccc2OC)nc2c(C)nn(C)c2c1=O,5.481%
21,Cc1nn(C)c(C)c1CCNC(C)c1ccc(-n2ccnc2C)cc1 (stereo not given),-1.532%
22,CCn1cc(CN2CCC(c3ccncc3)CC2)cc1C#N,18.43%
23,O=C(O)C(F)(F)F.O=C([C@H]1COC[C@H]2CN(CC3CCCC3)C[C@H]21)N1CCOCC1,-19.66%
24,Cc1nc(C)n(CC2CN(CCc3ccccn3)CCO2)n1 (stereo not given),-80.6%
25,Cc1nccc(C2CCCN(S(=O)(=O)N3CCOCC3)C2)n1 (stereo not given),96.21%
26,COCc1cc(O)nc(C2CCCN(Cc3cccc(Cl)c3Cl)C2)n1 (stereo not given),101.5%
27,Cc1nn(CC(=O)N2CCN(Cc3cnn(C)c3C)CC2)cc1Cl,97.92%

row,Structure (SMILES),Percent Effect
1,O=C(NC1CCC1)[C@@H]1CCO[C@@H]2CCN(C3CCCC3)C[C@H]21.O=C(O)C(F)(F)F,-6.007%
2,COc1ccc(F)cc1C(C)NC(=O)Nc1nnc(C)s1 (stereo not given),-6.536%
3,CNC(=O)[C@@]12CCC3(CCNCC3)[C@@H]1CN(S(C)(=O)=O)C2,151.6%
4,FC(F)(F)c1cc(N2CCc3ncnc(NC4CC4)c3CC2)ncn1,-22.18%
5,CCCc1nc(C(=O)NCCN2CCC(c3ccccc3C)C2)cs1 (stereo not given),-11.15%
6,CCNC(=O)NC[C@H]1COCc2nc3cc(OC)ccc3n21,0.3029%
7,CC(C)c1noc(CS(=O)(=O)CC(=O)NCCOc2ccccc2)n1,13.06%
8,NC1(C(=O)NCC2CCCN(Cc3ccccc3F)C2)CCCC1 (stereo not given),-12.52%
9,CNC(=O)C1(CCCc2ccncc2)CCCCN1.Cl (stereo not given),104.3%
10,CN1CCOCC12CCN(C(=O)C1CCC1)CC2.O=C(O)C(F)(F)F,137.1%
11,CN(C)CCOC1CC2(CCN(c3cnccn3)CC2)c2ccccc21.O=C(O)C(F)(F)F (stereo not given),-0.2574%
12,O=S(=O)(Cc1ccccc1F)NC(CO)c1ccco1 (stereo not given),6.014%
13,CCNC(=O)CCS(=O)(=O)Cc1ccn(-c2cccc(F)c2)n1,-7.781%
14,Cc1ccc(CNC(=O)CC2C(=O)NCCN2Cc2ccccc2C)s1 (stereo not given),4.539%
15,CN1CC(Oc2ccccc2)=NC(SCC(=O)Nc2ccc(Cl)cc2)=N1,11.53%
16,N#Cc1cccc(N2CCC(c3nccn3Cc3cscn3)CC2)n1,19.37%
17,Cc1csc(C(C#N)C(=O)NCc2ccccc2)n1 (stereo not given),0.1394%
18,Cc1noc(C)c1CN(C)C(=O)C1(N)CCCCC1,-29.06%
19,CCn1c(CN2CCN(CC(N)=O)CC2)nc2c(F)cccc21,-7.265%
20,CNC(=O)[C@@H](c1ccccc1F)N1CCC[C@H]1C(=O)NC1CCCC1.Cl,0.555%
21,O=c1n(Cc2ccccn2)nc(C2CCNCC2)n1Cc1ccccc1,-4.835%
22,CCN(CC1COc2ccccc2O1)C(=O)C1=NN(C)C(=O)CC1 (stereo not given),17.44%
23,O=C(C1CCCO1)N1CCC(n2cc(-c3ccc(F)cc3)nn2)CC1 (stereo not given),-2.259%
24,Cc1ccc(Oc2cc(CN)ccn2)cc1C.Cl,95.86%
